This note sets out measurements from PubChem BioAssay (Tox21).

Molecules are shown by their SMILES. Records with an inconclusive call do not appear. Unmarked numbers belong to inactive results. Calls follow the shape of the dose curve; as a rule, active = well fitted cell-killing curve with a large enough effect in the repeat runs; inconclusive = weak or mixed curves, or effect the other way; inactive = flat fitted curve, though single readings scatter.
% is scaled to controls: 0 for no effect and ±100 for the full control effect.

A short description of this assay: qHTS assay to identify small molecule agonists of the sonic hedgehog signaling (Shh) pathway - cell viability counter screen (AID 1259366). Also: nearly all actives have a fitted effect of over 50% in size. The conditions noted are these: NIH/3T3 Gli1-Luc viability, CellTiter-Fluor, 24 h; series mostly up to 92.4 µM; viability change, negative = cytotoxic: at the top concentration. The text has this: National Center for Advancing Translational Sciences [NCATS]
NIH Chemical Genomics Center [NCGC]
U.S. Environmental Protection Agency [EPA]
National Institutes of Environmental Health Sciences [NIEHS]
National Toxicology Program [NTP]
U.S. Food and Drug Administration [FDA]
The sonic hedgehog (Shh) pathway is essential for normal embryonic development. Dysregulation of the Shh pathway can cause severe developmental defects in organs. Therefore chemicals that interfere with the pathway are potential developmental toxicants. A cell line designated 3T3Gli1-Luc (DMB/OARSA/CFSAN/FDA, Laurel, MD), a NIH/3T3 derived clone containing stably integrated Gli1-Luc reporter is used to detect chemical interference of the Shh pathway, by changes in the expression of the firefly Luc gene under the control of the Gli1 transcriptional response element. This cell line was used to screen Tox21 libraries for identifying and prioritizing the potential developmental toxicants that interfere Shh pathway. The cytotoxicity of the compounds was tested in parallel by measuring the cell viability using CellTiter-Fluor assay system (Promega, Madison, WI) in the same wells.
Tox21 Assay Protocol Summary:
3T3 Gli1-Luc cells were dispensed at 2,000 per well in 5uL of culture medium into white solid bottom 1536-well plates (Greiner Bio-One, Monroe, NC) using a Multidrop Combi (Thermo Scientific, Waltham, MA) dispenser. The assay plates were incubated at 37 C and 5% CO2 for 4hr, and then 23nL of compounds dissolved in DMSO and positive control were transferred using a Pintool station (Wako, San Diego, CA). The assay plates were incubated at 37C and 5% CO2 for 24hr. For viability read, after 23hr of compound treatment, 1uL of CellTiter-Fluor reagent (Promega Corporation, Madison, WI) was added to each well of the assay plates using Flying Reagent Dispenser (FRD, Aurora Discovery, San Diego, CA) and incubated the assay plates at 37C for 1hr. The fluorescence signal was quantified using a ViewLux plate reader (Perkin Elmer, Shelton, CT).
Regarding `Cc1c(C)n(CCN(C)C)c2ccc(C(=O)OCCN(C)C)cc12`, the “viability change, negative = cytotoxic” value was 9.83% [at 42.5 µM]. As for `CCCC=O`, the figure is -3.4%. Next, `COC[C@H](c1ccc(C(F)(F)F)cc1)N1CCN(C2(C)CCN(C(=O)c3c(C)ncnc3C)CC2)C[C@H]1C`: -6.7% [at 42.5 µM]; `Cc1cc(C)cc(OCC2CNC(=O)O2)c1` (stereo not given): 2.21% [at 42.5 µM]. As to `CC1(C)SC(C)(C)SC(C)(C)S1`, the “viability change, negative = cytotoxic” value is -1.02%.

Turning to `O=C1C(CCS(=O)c2ccccc2)C(=O)N(c2ccccc2)N1c1ccccc1` (stereo not given), the “viability change, negative = cytotoxic” value was 1.26% [at 42.5 µM]. With `C#CC(O)C(CC)CCCC` (stereo not given), the “viability change, negative = cytotoxic” value was 5.49%. Next, `CC(C)c1ccc2oc3nc(N)c(C(=O)O)cc3c(=O)c2c1`: -10.5% [at 42.5 µM]; `CCCCCC[C@@H](CCC)C(=O)O`: 18.9% [at 42.5 µM]; `CCCC(C)CO` (stereo not given): -0.226%. For `C1COCCO1`, the “viability change, negative = cytotoxic” value was -5.3%. Next, `CSc1nc(NC2CC2)nc(NC(C)(C)C)n1`: -16.5%; `COc1cccc(Br)c1`: 0.536%. As for `Cc1ccccc1Br`, the figure is 4.53%; as for `NCCNC(=O)c1ccc(Cl)cn1`, -5.12% [at 42.5 µM]. As for `c1ccc2cnncc2c1`, the figure is -1.13%; as for `CCC(C)OC(=O)N1CCCCC1CCO` (stereo not given), -3.29%; as for `CCO[Si](CCCN=C=O)(OCC)OCC`, 9.74%. Take `CCCCN(CCO)CCO`: the “viability change, negative = cytotoxic” value is 6.48%. As for `OCCCCCCO`, the figure is -1.98%; as for `CC(C)(O)Cc1ccccc1`, -3.83%. As to `Nc1[nH]c(=O)ncc1F`, the “viability change, negative = cytotoxic” value is 4.56% [at 42.5 µM]. As for `COc1cc(C)cc(O)c1`, the figure is -4.88%.

As for `O=C1CC2(CCCC2)CC(=O)N1`, the “viability change, negative = cytotoxic” value is -1.14% [at 42.5 µM]. Next, `CC(C)=CC(=O)O`: 1.45%; `Cn1cnc2c(=O)[nH]c(N)nc21`: 0.962%; `CC1=CC(C)C(C=O)C(C)C1` (stereo not given): -2.8%.

For `CCc1cc(S(=O)(=O)O)c2cc(C(C)C)cccc1-2`, the “viability change, negative = cytotoxic” value was -4.94% [at 42.5 µM].

`OC1OC[C@@H](O)[C@H](O)[C@H]1O` (stereo not given in full): the “viability change, negative = cytotoxic” value is 0.327%. `C[C@H]1O[C@@H](n2cc(F)c(=O)[nH]c2=O)[C@H](O)[C@@H]1O`: the “viability change, negative = cytotoxic” value is 1.53% [at 42.5 µM]. As for `CC(C)(C)N(CCO)CCO`, the figure is -8.44%. As to `C[C@H](O)C(=O)Nc1c(I)c(C(=O)NC(CO)CO)c(I)c(C(=O)NC(CO)CO)c1I`, the “viability change, negative = cytotoxic” value is -1.97% [at 42.5 µM]. As for `Nc1ccn(C2CO[C@H](CO)O2)c(=O)n1` (stereo not given in full), the figure is 8.33% [at 42.5 µM]. Next, `NS(=O)(=O)c1cc2c(cc1C(F)(F)F)NC(Cc1ccccc1)NS2(=O)=O` (stereo not given): 1.63% [at 42.5 µM].

Regarding `C=CCOc1nc(OCC=C)nc(OCC=C)n1`, the “viability change, negative = cytotoxic” value was 5.47%. As for `OCCN1C[C@H](O)[C@@H](O)[C@H](O)[C@H]1CO`, the figure is 3.49% [at 42.5 µM]; as for `CCCCCCC(CCCCCCCCCCC(=O)OCC(COC(C)=O)OC(C)=O)OC(C)=O` (stereo not given), 11.4% [at 42.5 µM]. Next, `Nc1ccc2cc(S(=O)(=O)O)ccc2c1`: 15.5%; `COCc1ccc(COC)cc1`: 1.28%. `C(=C(c1ccccc1)c1ccccc1)c1ccccc1`: the “viability change, negative = cytotoxic” value was 3.06%.
